Targets with a hit are over-represented here; the source holds about 7,900 in all. About 0.6% of all pairs of compound and target were hits.

Chain of UniProt Q14442 (Q14442 whole entry, looked up): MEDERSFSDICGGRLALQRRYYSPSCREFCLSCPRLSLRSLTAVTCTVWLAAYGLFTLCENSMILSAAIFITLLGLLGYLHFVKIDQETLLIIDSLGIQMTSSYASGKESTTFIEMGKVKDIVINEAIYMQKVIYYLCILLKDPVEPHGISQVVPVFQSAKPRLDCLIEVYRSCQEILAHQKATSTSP
Chain of UniProt Q9H0R6 (Q9H0R6 whole entry, looked up): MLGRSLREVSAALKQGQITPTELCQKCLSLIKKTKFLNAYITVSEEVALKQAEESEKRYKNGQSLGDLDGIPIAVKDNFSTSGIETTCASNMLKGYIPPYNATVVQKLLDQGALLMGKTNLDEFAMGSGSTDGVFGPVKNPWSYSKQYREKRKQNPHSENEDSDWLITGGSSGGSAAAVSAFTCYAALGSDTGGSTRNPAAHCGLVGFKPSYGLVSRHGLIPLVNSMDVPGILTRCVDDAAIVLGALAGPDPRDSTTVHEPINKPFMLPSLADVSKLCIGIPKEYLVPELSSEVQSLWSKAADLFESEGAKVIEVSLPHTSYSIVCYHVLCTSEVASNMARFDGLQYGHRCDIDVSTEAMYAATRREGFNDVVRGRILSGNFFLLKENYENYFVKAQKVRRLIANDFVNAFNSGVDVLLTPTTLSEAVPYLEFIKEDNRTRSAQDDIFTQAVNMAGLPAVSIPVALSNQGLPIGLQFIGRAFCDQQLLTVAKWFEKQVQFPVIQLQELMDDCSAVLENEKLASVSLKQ
Chain of UniProt O94806 (O94806 whole entry, looked up): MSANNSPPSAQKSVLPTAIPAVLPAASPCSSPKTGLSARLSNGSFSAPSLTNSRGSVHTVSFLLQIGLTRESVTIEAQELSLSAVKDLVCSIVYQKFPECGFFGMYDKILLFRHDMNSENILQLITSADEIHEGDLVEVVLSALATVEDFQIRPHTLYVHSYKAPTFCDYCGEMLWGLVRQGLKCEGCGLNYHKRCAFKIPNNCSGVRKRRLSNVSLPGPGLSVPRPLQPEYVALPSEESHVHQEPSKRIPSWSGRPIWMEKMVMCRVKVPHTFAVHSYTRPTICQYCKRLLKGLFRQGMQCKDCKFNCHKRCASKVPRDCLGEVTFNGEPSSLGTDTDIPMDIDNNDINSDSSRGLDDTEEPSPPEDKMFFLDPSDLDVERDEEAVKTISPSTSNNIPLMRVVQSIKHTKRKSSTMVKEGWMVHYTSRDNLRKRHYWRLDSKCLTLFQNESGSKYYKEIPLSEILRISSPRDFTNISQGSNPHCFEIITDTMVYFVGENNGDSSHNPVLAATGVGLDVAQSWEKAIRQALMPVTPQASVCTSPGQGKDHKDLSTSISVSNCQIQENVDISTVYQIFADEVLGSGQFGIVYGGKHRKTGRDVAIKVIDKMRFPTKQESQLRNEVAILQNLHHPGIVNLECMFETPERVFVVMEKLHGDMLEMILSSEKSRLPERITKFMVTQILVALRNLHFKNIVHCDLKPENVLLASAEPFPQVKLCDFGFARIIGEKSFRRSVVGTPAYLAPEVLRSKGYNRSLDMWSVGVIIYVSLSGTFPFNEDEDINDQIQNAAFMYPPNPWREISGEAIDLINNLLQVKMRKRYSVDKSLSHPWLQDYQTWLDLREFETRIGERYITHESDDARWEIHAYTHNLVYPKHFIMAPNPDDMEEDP
Chain of UniProt O94913 (O94913 whole entry, looked up): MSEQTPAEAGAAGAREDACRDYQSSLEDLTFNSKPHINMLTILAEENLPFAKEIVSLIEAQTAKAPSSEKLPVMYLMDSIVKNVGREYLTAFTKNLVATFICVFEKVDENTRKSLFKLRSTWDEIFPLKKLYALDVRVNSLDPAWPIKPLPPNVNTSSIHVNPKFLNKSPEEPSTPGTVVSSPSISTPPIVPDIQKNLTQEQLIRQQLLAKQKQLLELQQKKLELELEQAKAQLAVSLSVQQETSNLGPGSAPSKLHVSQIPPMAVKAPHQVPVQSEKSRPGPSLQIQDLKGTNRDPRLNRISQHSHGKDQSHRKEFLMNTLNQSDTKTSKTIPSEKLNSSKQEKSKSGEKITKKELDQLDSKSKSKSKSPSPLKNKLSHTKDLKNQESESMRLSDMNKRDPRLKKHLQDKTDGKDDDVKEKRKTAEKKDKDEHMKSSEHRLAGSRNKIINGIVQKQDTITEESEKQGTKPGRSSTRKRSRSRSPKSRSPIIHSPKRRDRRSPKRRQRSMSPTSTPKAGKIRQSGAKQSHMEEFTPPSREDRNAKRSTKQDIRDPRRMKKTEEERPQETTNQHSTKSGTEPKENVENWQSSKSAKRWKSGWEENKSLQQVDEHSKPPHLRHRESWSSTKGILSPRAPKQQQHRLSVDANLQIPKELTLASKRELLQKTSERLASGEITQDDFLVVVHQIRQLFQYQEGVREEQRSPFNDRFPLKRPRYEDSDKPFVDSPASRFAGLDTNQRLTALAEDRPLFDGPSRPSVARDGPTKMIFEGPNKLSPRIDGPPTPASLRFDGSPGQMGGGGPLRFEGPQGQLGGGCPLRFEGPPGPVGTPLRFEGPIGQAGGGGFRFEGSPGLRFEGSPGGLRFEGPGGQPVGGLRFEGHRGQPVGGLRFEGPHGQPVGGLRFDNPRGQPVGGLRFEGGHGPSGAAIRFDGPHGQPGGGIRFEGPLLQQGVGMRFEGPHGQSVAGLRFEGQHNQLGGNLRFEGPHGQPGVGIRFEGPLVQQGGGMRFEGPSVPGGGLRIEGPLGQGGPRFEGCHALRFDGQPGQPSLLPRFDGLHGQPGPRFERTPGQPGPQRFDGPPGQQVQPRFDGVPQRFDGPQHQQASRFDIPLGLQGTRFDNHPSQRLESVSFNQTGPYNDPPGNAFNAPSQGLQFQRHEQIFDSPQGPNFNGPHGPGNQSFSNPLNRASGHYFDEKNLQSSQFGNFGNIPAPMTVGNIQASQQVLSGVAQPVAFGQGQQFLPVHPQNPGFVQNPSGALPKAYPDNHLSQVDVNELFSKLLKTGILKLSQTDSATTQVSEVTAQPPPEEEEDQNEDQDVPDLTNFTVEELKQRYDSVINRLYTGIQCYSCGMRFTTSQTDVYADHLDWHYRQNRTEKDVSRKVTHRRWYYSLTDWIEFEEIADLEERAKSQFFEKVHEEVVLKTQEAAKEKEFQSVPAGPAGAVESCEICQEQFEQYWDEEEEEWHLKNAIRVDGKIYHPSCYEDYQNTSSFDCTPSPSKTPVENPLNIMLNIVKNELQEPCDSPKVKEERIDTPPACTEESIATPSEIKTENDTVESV
Chain of UniProt P28065 (P28065 whole entry, looked up): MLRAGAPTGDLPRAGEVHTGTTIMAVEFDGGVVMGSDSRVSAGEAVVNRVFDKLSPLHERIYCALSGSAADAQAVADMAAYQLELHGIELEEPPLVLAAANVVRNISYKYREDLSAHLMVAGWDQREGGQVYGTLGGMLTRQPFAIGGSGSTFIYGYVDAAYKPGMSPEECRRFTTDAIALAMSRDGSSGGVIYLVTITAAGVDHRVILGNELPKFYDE
Chain of UniProt Q08752 (Q08752 whole entry, looked up): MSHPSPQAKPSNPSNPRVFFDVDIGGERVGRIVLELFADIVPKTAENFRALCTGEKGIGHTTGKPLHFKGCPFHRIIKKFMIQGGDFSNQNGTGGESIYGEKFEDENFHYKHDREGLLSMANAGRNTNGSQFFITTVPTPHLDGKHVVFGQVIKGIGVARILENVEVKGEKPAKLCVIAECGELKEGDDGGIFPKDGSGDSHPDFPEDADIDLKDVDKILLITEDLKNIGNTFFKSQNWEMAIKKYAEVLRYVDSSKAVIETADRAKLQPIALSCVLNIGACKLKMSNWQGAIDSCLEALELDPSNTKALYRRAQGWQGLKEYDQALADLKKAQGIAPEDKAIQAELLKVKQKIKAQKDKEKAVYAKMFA
Chain of UniProt Q9UPN7 (Q9UPN7 whole entry, looked up): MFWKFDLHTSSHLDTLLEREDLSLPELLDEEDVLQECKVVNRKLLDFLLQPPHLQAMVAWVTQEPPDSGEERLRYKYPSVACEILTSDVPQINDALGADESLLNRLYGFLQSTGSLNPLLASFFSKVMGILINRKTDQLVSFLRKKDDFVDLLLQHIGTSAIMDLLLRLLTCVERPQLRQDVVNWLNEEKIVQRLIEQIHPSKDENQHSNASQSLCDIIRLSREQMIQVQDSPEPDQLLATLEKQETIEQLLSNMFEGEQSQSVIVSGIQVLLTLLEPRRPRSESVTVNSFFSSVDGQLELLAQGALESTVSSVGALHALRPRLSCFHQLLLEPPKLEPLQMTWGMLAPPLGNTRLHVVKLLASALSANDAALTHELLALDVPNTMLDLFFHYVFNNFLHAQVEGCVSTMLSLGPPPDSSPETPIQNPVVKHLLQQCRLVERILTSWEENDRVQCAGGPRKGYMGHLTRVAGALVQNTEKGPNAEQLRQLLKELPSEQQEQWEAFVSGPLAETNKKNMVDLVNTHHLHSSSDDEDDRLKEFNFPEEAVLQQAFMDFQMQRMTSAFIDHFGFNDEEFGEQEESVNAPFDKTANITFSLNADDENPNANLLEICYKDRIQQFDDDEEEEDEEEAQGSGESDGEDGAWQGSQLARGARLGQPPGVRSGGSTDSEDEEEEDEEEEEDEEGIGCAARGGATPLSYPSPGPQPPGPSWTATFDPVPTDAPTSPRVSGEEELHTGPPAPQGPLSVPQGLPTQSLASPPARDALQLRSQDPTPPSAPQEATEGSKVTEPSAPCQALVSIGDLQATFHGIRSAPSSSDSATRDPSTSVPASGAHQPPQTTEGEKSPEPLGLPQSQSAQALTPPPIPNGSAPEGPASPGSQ
Chain of UniProt Q96PU8 (Q96PU8 whole entry, looked up): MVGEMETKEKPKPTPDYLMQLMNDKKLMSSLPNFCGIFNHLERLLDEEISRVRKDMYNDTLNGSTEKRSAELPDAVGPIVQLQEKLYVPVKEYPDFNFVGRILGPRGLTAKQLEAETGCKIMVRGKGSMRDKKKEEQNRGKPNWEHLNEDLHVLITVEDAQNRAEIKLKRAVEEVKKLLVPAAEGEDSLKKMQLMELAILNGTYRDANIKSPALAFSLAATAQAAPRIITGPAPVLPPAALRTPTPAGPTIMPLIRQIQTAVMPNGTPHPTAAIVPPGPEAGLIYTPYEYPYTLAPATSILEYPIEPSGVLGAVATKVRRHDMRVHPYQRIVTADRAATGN

Compound in one test: C1=CC=C(C=C1)[C@H](COC2=CC3=C(C=C2)NC(=O)N3)NC(=O)C4=CC=CN(C4=O)CC5=CC(=C(C=C5)F)F
The test is described as follows: log2 fold change, soluble protein after heating vs DMSO (PISA); higher = thermal stabilisation; K562 cells, 10 uM, 30 min; active = over 0.2 and 3.5 SD of the protein, either way, in both replicates (recomputed). The method, boiled down:
(§1)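 K562 cells (2×10^6 cells/mL) were treated with 10 μM compound for 30 min, and aliquots were heated for 3 min over 48°C-58°C. Pooled aliquots were extracted in PBS with 0.5% NP-40 at 4°C, and the supernatant after 21,000xg for 90 min was measured by TMTpro 16plex LC-MS/MS with channel sums equalised. Reported thermal stability, relative to control samples and from duplicates, is a log2 fold change.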
With PHKA1 (UniProt P46020), the log2 fold change was 0.028 (inactive).

Take QKI (UniProt Q96PU8): the log2 fold change is -0.016 (inactive).

For PRPF31 (UniProt Q8WWY3), the log2 fold change is -0.07 (inactive).

Take PPID (UniProt Q08752): the log2 fold change was -0.079 (inactive).

For the target PSME4 (UniProt Q14997), the log2 fold change was -0.041 (inactive).

As for PCF11 (UniProt O94913), the log2 fold change was -0.319 (inactive).

With PSMB9 (UniProt P28065), the log2 fold change is 0.182 (inactive).

In the case of PCBP2 (UniProt F8VZX2), the log2 fold change is -0.1 (inactive).

Regarding PHC3 isoform 7 (UniProt Q8NDX5), the log2 fold change is -0.023 (inactive).

For QRSL1 (UniProt Q9H0R6), the log2 fold change is -0.01 (inactive).

As for PAN2 (UniProt Q504Q3), the log2 fold change is -0.298 (inactive).

In the case of PRG4 (UniProt Q92954), the log2 fold change was 0.007 (inactive).

For PSMA3 (UniProt G3V4X5), the log2 fold change is -0.073 (inactive).

Consider PPP1R12C (UniProt Q9BZL4), for which the log2 fold change was -0.16 (inactive).

Regarding PCNX1 (UniProt Q96RV3), the log2 fold change is 0.064 (inactive).

On to PKM isoform 2 (UniProt P14618), for which the log2 fold change was 0.063 (inactive).

With PNN (UniProt Q9H307), the log2 fold change is 0.084 (inactive).

As for PRKD3 (UniProt O94806), the log2 fold change was -0.103 (inactive).

For PPP6R1 (UniProt Q9UPN7), the log2 fold change is -0.011 (inactive).

PTP4A3 (UniProt O75365): the log2 fold change is 0.037 (inactive).

For the target PIGH (UniProt Q14442), the log2 fold change is 0.044 (inactive).

Take PCYT1A (UniProt P49585): the log2 fold change is -0.035 (inactive).

On to PSMC3 (UniProt E9PLG2), for which the log2 fold change is 0.03 (inactive).

Consider PPP2R5B (UniProt Q15173), for which the log2 fold change is -0.058 (inactive).

Compound in a further test: CC1=C(SC2=C1C(=N[C@H](C3=NN=C(N32)C)CC(=O)N)C4=CC=C(C=C4)Cl)C
The description is as above. The method, boiled down:
as §1
PHKA1 (UniProt P46020): the log2 fold change is -0.078 (inactive).

For PSMA3 (UniProt H0YJ03), the log2 fold change is 0.193 (inactive).

Turning to QKI (UniProt Q96PU8), the log2 fold change was 0.039 (inactive).

Take POGZ (UniProt Q7Z3K3): the log2 fold change was 0.056 (inactive).

With PUM1 (UniProt Q14671), the log2 fold change was 0.116 (inactive).

For PRPF31 (UniProt Q8WWY3), the log2 fold change was 0.028 (inactive).

Consider PPID (UniProt Q08752), for which the log2 fold change is 0.031 (inactive).

For PSME4 (UniProt Q14997), the log2 fold change is 0.017 (inactive).

For PCF11 (UniProt O94913), the log2 fold change is -0.02 (inactive).

With PSMB9 (UniProt P28065), the log2 fold change was 0.138 (inactive).

For the target PCBP2 (UniProt F8VZX2), the log2 fold change is -0.107 (inactive).

Turning to PHC3 isoform 7 (UniProt Q8NDX5), the log2 fold change is -0.025 (inactive).

In the case of PSD3 (UniProt Q9NYI0), the log2 fold change is 0.045 (inactive).

On to QRSL1 (UniProt Q9H0R6), for which the log2 fold change is 0.142 (inactive).

With PSMD8 (UniProt K7EK21), the log2 fold change was -0.11 (inactive).

On to PRG4 (UniProt Q92954), for which the log2 fold change was -0.044 (inactive).

PSMC1 (UniProt G3V4X1): the log2 fold change is -0.021 (inactive).

With PNN (UniProt Q9H307), the log2 fold change is 0.021 (inactive).

For PDPK1 (UniProt O15530), the log2 fold change is 0.065 (inactive).

For the target PDE4DIP (UniProt E9PS60), the log2 fold change is 0.013 (inactive).

For the target PRR14L (UniProt Q5THK1), the log2 fold change was -0.052 (inactive).

Regarding PRKD3 (UniProt O94806), the log2 fold change was 0.044 (inactive).

On to PPP6R1 (UniProt Q9UPN7), for which the log2 fold change is 0.002 (inactive).

On to PIGH (UniProt Q14442), for which the log2 fold change was 0.064 (inactive).

In the case of PEX5 isoform 4 (UniProt P50542), the log2 fold change was -0.147 (inactive).

As to PCYT1A (UniProt P49585), the log2 fold change is 0.005 (inactive).

For the target POLB (UniProt P06746), the log2 fold change was 0.053 (inactive).

Compound in the next test: CC1=C2C(=CC=C1)N=C(N(C2=O)C3=CC=CC=C3C)CN4C=NC5=C(N=CN=C54)N
The test is described as above. Summed up: as §1
For the target PSMA3 (UniProt H0YJ03), the log2 fold change is 0.119 (inactive).

For the target QKI (UniProt Q96PU8), the log2 fold change was 0.105 (inactive).

As for POGZ (UniProt Q7Z3K3), the log2 fold change was 0.099 (inactive).

As for PRPF31 (UniProt Q8WWY3), the log2 fold change is 0.174 (inactive).

On to PPID (UniProt Q08752), for which the log2 fold change was 0.036 (inactive).

Turning to PSME4 (UniProt Q14997), the log2 fold change was 0.017 (inactive).

Take PCF11 (UniProt O94913): the log2 fold change is 0.068 (inactive).

For the target PSMB9 (UniProt P28065), the log2 fold change was 0.179 (inactive).

PSD3 (UniProt Q9NYI0): the log2 fold change was 0.052 (inactive).

As for QRSL1 (UniProt Q9H0R6), the log2 fold change was 0.147 (inactive).

On to PAN2 (UniProt Q504Q3), for which the log2 fold change is 0.053 (inactive).

Turning to PRG4 (UniProt Q92954), the log2 fold change is -0.15 (inactive).

With PSMD8 (UniProt K7ERW6), the log2 fold change is 0.2 (inactive).

For the target PSMA3 (UniProt G3V4X5), the log2 fold change was 0.147 (inactive).

Regarding PPP1R12C (UniProt Q9BZL4), the log2 fold change is 0.05 (inactive).

PCNX1 (UniProt Q96RV3): the log2 fold change was 0.103 (inactive).

Turning to PKM isoform 2 (UniProt P14618), the log2 fold change is -0.057 (inactive).

For PDPK1 (UniProt O15530), the log2 fold change was 0.014 (inactive).

Take PDE4DIP (UniProt E9PS60): the log2 fold change is -0.209 (inactive).

On to PRR14L (UniProt Q5THK1), for which the log2 fold change is 0.312 (inactive).

With PRKD3 (UniProt O94806), the log2 fold change was -0.007 (inactive).

On to PPP6R1 (UniProt Q9UPN7), for which the log2 fold change is 0.108 (inactive).

As for PTP4A3 (UniProt O75365), the log2 fold change is 0.391 (inactive).

Turning to PIGH (UniProt Q14442), the log2 fold change was 0.144 (inactive).

For the target PEX5 isoform 4 (UniProt P50542), the log2 fold change is 0.043 (inactive).

Consider PCYT1A (UniProt P49585), for which the log2 fold change is 0.056 (inactive).

Regarding PSMC3 (UniProt E9PLG2), the log2 fold change was -0.056 (inactive).

On to PPP2R5B (UniProt Q15173), for which the log2 fold change was -0.098 (inactive).
